Counter-ions that a name gives are not always drawn.
Legend:
Assay in all cases: phenotypically active (imaging signature differs from DMSO and reproducible) at any of 0.3-9 uM (binary (1 = active, 0 = inactive)); higher = active
Conditions in all cases: treatment time: 24 h
[1] = system: A549-ACTB-RAB5A
How it was run: (§1)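 Phenotypic activity depended on meeting both a deviation and a reproducibility criterion. The fifteen gene-edited A549, HepG2 and WPMY1 reporter lines were treated at 0.3, 1, 3 or 9 µM for 24 h, four wells each, then imaged live with features normalised to solvent control wells. Deviation required ≥3 of 4 wells past the 95th percentile of control Euclidean distances, and reproducibility a median replicate Pearson correlation above the 95th percentile of non-replicates.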

[2] = system: A549-CANX-COX4
How it was run: as §1

[3] = system: A549-GM130-SQSTM1
How it was run: as §1

[4] = system: A549-TP53BP1-CLTA
How it was run: as §1

[5] = system: A549-TUBA1B-RELA
How it was run: as §1

[6] = system: HepG2-ACTB-RAB5A
How it was run: as §1

[7] = system: HepG2-CANX-COX4
How it was run: as §1

[8] = system: HepG2-GM130-SQSTM1
How it was run: as §1

[9] = system: HepG2-TP53BP1-CLTA
How it was run: as §1

[10] = system: HepG2-TUBA1B-RELA
How it was run: as §1

[11] = system: WPMY1-ACTB-RAB5A
How it was run: as §1

[12] = system: WPMY1-CANX-COX4
How it was run: as §1

[13] = system: WPMY1-GM130-SQSTM1
How it was run: as §1

[14] = system: WPMY1-TP53BP1-CLTA
How it was run: as §1

[15] = system: WPMY1-TUBA1B-RELA
How it was run: as §1

Measured: phenotypically active

CC(=O)/N=c1/sc(S(N)(=O)=O)nn1C [methazolamide]
inactive: [1] 0 | [2] 0 | [3] 0 | [4] 0 | [5] 0 | [6] 0 | [7] 0 | [8] 0 | [9] 0 | [10] 0 | [11] 0 | [12] 0 | [13] 0 | [14] 0 | [15] 0

CC[N+](C)(CC)CCOC(=O)C1c2ccccc2Oc2ccccc21 [methantheline]
inactive: [1] 0 | [2] 0 | [3] 0 | [4] 0 | [5] 0 | [6] 0 | [7] 0 | [8] 0 | [9] 0 | [10] 0 | [11] 0 | [12] 0 | [13] 0 | [14] 0 | [15] 0

CCN(CC)CCNC(=O)c1cc(Cl)c(N)cc1OC [metoclopramide]
inactive: [1] 0 | [2] 0 | [3] 0 | [4] 0 | [5] 0 | [6] 0 | [7] 0 | [8] 0 | [9] 0 | [10] 0 | [11] 0 | [12] 0 | [13] 0 | [14] 0 | [15] 0

COc1ccc([C@@H]2CNC(=O)C2)cc1OC1CCCC1 [(R)-(-)-Rolipram]
inactive: [1] 0 | [2] 0 | [3] 0 | [4] 0 | [5] 0 | [6] 0 | [7] 0 | [8] 0 | [9] 0 | [10] 0 | [11] 0 | [12] 0 | [13] 0 | [14] 0 | [15] 0

COc1ncc2cc(C(=O)Nc3cc(C(=O)NCc4cccc(Cl)c4)ccc3Cl)c(=O)[nH]c2n1
inactive: [1] 0 | [2] 0 | [3] 0 | [4] 0 | [5] 0 | [6] 0 | [7] 0 | [8] 0 | [9] 0 | [10] 0 | [11] 0 | [12] 0 | [13] 0 | [14] 0 | [15] 0

Cn1cnc2c(NCc3ccccc3)nc(NCCO)nc21 [Olomoucine]
inactive: [1] 0 | [2] 0 | [3] 0 | [4] 0 | [5] 0 | [6] 0 | [7] 0 | [8] 0 | [9] 0 | [10] 0 | [11] 0 | [12] 0 | [13] 0 | [14] 0 | [15] 0

CN1C(=O)CC(C)(c2ccccc2)C1=O (stereo not given) [methsuximide]
inactive: [1] 0 | [2] 0 | [3] 0 | [4] 0 | [5] 0 | [6] 0 | [7] 0 | [8] 0 | [9] 0 | [10] 0 | [11] 0 | [12] 0 | [13] 0 | [14] 0 | [15] 0

COc1cc2ncnc(Oc3cccc(NC(=O)Nc4cc(C(C)(C)C(F)(F)F)on4)c3)c2cc1OC
inactive: [1] 0 | [2] 0 | [3] 0 | [4] 0 | [5] 0 | [6] 0 | [7] 0 | [8] 0 | [9] 0 | [10] 0 | [11] 0 | [12] 0 | [13] 0 | [14] 0 | [15] 0

CCCCC(=O)O[C@H]1CC[C@H]2[C@@H]3CCc4cc(O)ccc4[C@H]3CC[C@]12C [estradiol valerate]
inactive: [1] 0 | [2] 0 | [3] 0 | [4] 0 | [5] 0 | [6] 0 | [7] 0 | [8] 0 | [9] 0 | [10] 0 | [11] 0 | [12] 0 | [13] 0 | [14] 0 | [15] 0

CC(C(=O)Nc1cccc(/N=C/c2c(O)ccc3ccccc23)c1)c1ccccc1 (stereo not given) [Salermide]
inactive: [1] 0 | [2] 0 | [3] 0 | [4] 0 | [5] 0 | [6] 0 | [7] 0 | [8] 0 | [9] 0 | [10] 0 | [11] 0 | [12] 0 | [13] 0 | [14] 0 | [15] 0

CCC1(c2ccccc2)C(=O)NCNC1=O [primidone]
inactive: [1] 0 | [2] 0 | [3] 0 | [4] 0 | [5] 0 | [6] 0 | [7] 0 | [8] 0 | [9] 0 | [10] 0 | [11] 0 | [12] 0 | [13] 0 | [14] 0 | [15] 0

CC(=O)[C@H]1CC[C@H]2[C@@H]3C=CC4=CC(=O)CC[C@@]4(C)[C@@H]3CC[C@]12C [dydrogesterone]
inactive: [1] 0 | [2] 0 | [3] 0 | [4] 0 | [5] 0 | [6] 0 | [7] 0 | [8] 0 | [9] 0 | [10] 0 | [11] 0 | [12] 0 | [13] 0 | [14] 0 | [15] 0

Cc1ccc(-c2cc(C(F)(F)F)nn2-c2ccc(S(N)(=O)=O)cc2)cc1 [celecoxib]
inactive: [1] 0 | [2] 0 | [3] 0 | [4] 0 | [5] 0 | [6] 0 | [7] 0 | [8] 0 | [9] 0 | [10] 0 | [11] 0 | [12] 0 | [13] 0 | [14] 0 | [15] 0

CCCCOc1cc(C(=O)OCCN(CC)CC)ccc1N [oxybuprocaine]
inactive: [1] 0 | [2] 0 | [3] 0 | [4] 0 | [5] 0 | [6] 0 | [7] 0 | [8] 0 | [9] 0 | [10] 0 | [11] 0 | [12] 0 | [13] 0 | [14] 0 | [15] 0

Cc1ncc([N+](=O)[O-])n1CCOC(=O)NC(Nc1ncccn1)C(Cl)(Cl)Cl (stereo not given) [Apcin]
inactive: [1] 0 | [2] 0 | [3] 0 | [4] 0 | [5] 0 | [6] 0 | [7] 0 | [8] 0 | [9] 0 | [10] 0 | [11] 0 | [12] 0 | [13] 0 | [14] 0 | [15] 0

CC(C)C(=O)c1c(C(C)C)nn2ccccc12 [Ibudilast]
inactive: [1] 0 | [2] 0 | [3] 0 | [4] 0 | [5] 0 | [6] 0 | [7] 0 | [8] 0 | [9] 0 | [10] 0 | [11] 0 | [12] 0 | [13] 0 | [14] 0 | [15] 0

CN(C(=O)CCCOc1ccc2[nH]c(=O)ccc2c1)C1CCCCC1 [Cilostamide]
inactive: [1] 0 | [2] 0 | [3] 0 | [4] 0 | [5] 0 | [6] 0 | [7] 0 | [8] 0 | [9] 0 | [10] 0 | [11] 0 | [12] 0 | [13] 0 | [14] 0 | [15] 0

CCc1ccc(CCOc2ccc(CC3SC(=O)NC3=O)cc2)nc1 (stereo not given) [Pioglitazone hydrochloride]
inactive: [1] 0 | [2] 0 | [3] 0 | [4] 0 | [5] 0 | [6] 0 | [7] 0 | [8] 0 | [9] 0 | [10] 0 | [11] 0 | [12] 0 | [13] 0 | [14] 0 | [15] 0

CCn1c(=O)c2cc(C(N)=O)c(N)nc2n(C2CC2)c1=O
inactive: [1] 0 | [2] 0 | [3] 0 | [4] 0 | [5] 0 | [6] 0 | [7] 0 | [8] 0 | [9] 0 | [10] 0 | [11] 0 | [12] 0 | [13] 0 | [14] 0 | [15] 0

COc1c2c(cc3oc(CO)cc(=O)c13)O[C@@H](C(C)(C)O)C2 [Cimifugin]
inactive: [1] 0 | [2] 0 | [3] 0 | [4] 0 | [5] 0 | [6] 0 | [7] 0 | [8] 0 | [9] 0 | [10] 0 | [11] 0 | [12] 0 | [13] 0 | [14] 0 | [15] 0

CC(=O)OCC[N+](C)(C)C [acetylcholine]
inactive: [1] 0 | [2] 0 | [3] 0 | [4] 0 | [5] 0 | [6] 0 | [7] 0 | [8] 0 | [9] 0 | [10] 0 | [11] 0 | [12] 0 | [13] 0 | [14] 0 | [15] 0

O=C(Nc1c(Cl)cncc1Cl)c1ccc(OC(F)F)c(OCC2CC2)c1 [roflumilast]
inactive: [1] 0 | [2] 0 | [3] 0 | [4] 0 | [5] 0 | [6] 0 | [7] 0 | [8] 0 | [9] 0 | [10] 0 | [11] 0 | [12] 0 | [13] 0 | [14] 0 | [15] 0

CNNCc1ccc(C(=O)NC(C)C)cc1 [procarbazine]
inactive: [1] 0 | [2] 0 | [3] 0 | [4] 0 | [5] 0 | [6] 0 | [7] 0 | [8] 0 | [9] 0 | [10] 0 | [11] 0 | [12] 0 | [13] 0 | [14] 0 | [15] 0

C/C=C1/[C@H]2C=C(C)C[C@]1(N)c1ccc(=O)[nH]c1C2 [Huperzine A]
inactive: [1] 0 | [2] 0 | [3] 0 | [4] 0 | [5] 0 | [6] 0 | [7] 0 | [8] 0 | [9] 0 | [10] 0 | [11] 0 | [12] 0 | [13] 0 | [14] 0 | [15] 0

From the supplement of paper PMC7411054
